Screen size: about 37,000 compounds; about 2,800 (7.6%) were called active. Not shown: some 1% with an inconclusive outcome. This excerpt belongs to a sample that is enriched for actives. A number with no mark means an inactive call. No stated cut-off is given here; in the data, active means inhibition above about 80%; inconclusive means no clear call, values can overlap the other calls; inactive means below that.

This test can be described thus: NOMO-1 AML cell viability reduction, primary screen, STK33 inhibitor project, CellTiter-Glo luminescence (AID 2330). Conditions: NOMO-1 AML viability, 72 h, hits give high values, concentration not given here.
Regarding `C[C@@H]1CN([C@H](C)CO)C(=O)c2cc(NC(=O)Nc3ccc4c(c3)OCO4)ccc2O[C@H]1CN(C)Cc1ccc(-c2ccccc2)cc1`, the inhibition is 113% (active).

As for `CCOc1cc(S(=O)(=O)NC2CC(C)(C)NC(C)(C)C2)ccc1F`, the inhibition was -9.77%.

For the compound `COc1ccc(S(=O)(=O)Nc2ccc3c(c2)C(=O)N([C@@H](C)CO)C[C@H](C)[C@H](CN(C)Cc2ccc(C(F)(F)F)cc2)O3)cc1`, the inhibition was 50.5%.

Turning to `CC(C)NC(=O)N(C)C[C@H]1Oc2ccc(NC(=O)Cn3cnnn3)cc2CC(=O)N([C@H](C)CO)C[C@H]1C`, the inhibition is 36.1%.

On to `COc1cccc2cc(C(=O)C3C(=O)C(=O)N(CCN4CCOCC4)C3c3ccc(F)cc3)oc12` (stereo not drawn), for which the inhibition was -8.3%.

`O=C(Nc1ccccc1)Nc1ccc(C2SCCS2)cc1`: the inhibition was 89.9% (active).

Regarding `COC(=O)c1ccccc1NC(=O)CNS(=O)(=O)c1cc(Cl)ccc1Cl`, the inhibition was -6.45%.

Consider `C=CCn1c(SCc2nc3ccccc3[nH]2)nnc1-c1cccc(C)c1`, for which the inhibition was 1.23%.

With `CC(=O)Nc1ccc(S(=O)(=O)N2CCCC2C(=O)O)cc1` (stereo not drawn), the inhibition is 27.5%.

Take `CC1CCCCC1NC(=O)CSc1nnc(N)s1` (stereo not drawn): the inhibition is 13.1%.

For the compound `C[C@@H]1CCCCO[C@H](CN(C)Cc2ccccc2)[C@@H](C)CN([C@H](C)CO)C(=O)c2cc(NS(=O)(=O)c3ccc(Cl)cc3)ccc2O1`, the inhibition is 40.5%.

Regarding `COc1ccc(OC(C)C(=O)Nc2ccc(OC)c(OC)c2)cc1` (stereo not drawn), the inhibition was -22%.

With `O=C(CS(=O)(=O)Cc1ccccc1)Nc1cccnc1`, the inhibition was 4.64%.

On to `COc1ccc(OC)c(NC(=O)CSc2n[nH]c(-c3ccncc3)n2)c1`, for which the inhibition is 14.4%.

As to `COc1ccc(NC(=O)Nc2ccc3c(c2)C(=O)N([C@@H](C)CO)C[C@H](C)[C@@H](CN(C)C(=O)NC2CCCCC2)O3)cc1`, the inhibition is -2.68%.

For the compound `C[C@@H]1CN([C@H](C)CO)C(=O)c2cccc(NS(=O)(=O)c3ccc(Cl)cc3)c2O[C@@H]1CN(C)CC1CC1`, the inhibition was 0.793%.

Take `C[C@H]1CN([C@@H](C)CO)C(=O)c2cc(NC(=O)Nc3ccccc3)ccc2O[C@@H]1CN(C)C(=O)Nc1ccccc1`: the inhibition was 6.27%.

Consider `COC(=O)c1ccccc1NC(=O)CN(c1ccc2c(c1)OCCO2)S(C)(=O)=O`, for which the inhibition is -1.24%.

In the case of `CCCCCCc1ccc(O)cc1O`, the inhibition is 108% (active).

Consider `C[C@@H]1CN([C@H](C)CO)C(=O)Cc2cc(NC(=O)C3CCCCC3)ccc2O[C@H]1CN(C)S(=O)(=O)c1ccc(Cl)cc1`, for which the inhibition is 28.6%.

Take `Cc1ccc(C(=O)NC(NCc2ccco2)(C(F)(F)F)C(F)(F)F)cc1`: the inhibition is 39.2%.

For the compound `C[C@@H]1CN([C@@H](C)CO)C(=O)c2cc(NC(=O)Nc3cccc4ccccc34)ccc2O[C@@H]1CN(C)Cc1ccc(-c2ccccc2)cc1`, the inhibition is 109% (active).

`COc1ccc(CCCOC(Cn2ccnc2)c2ccc(OC)cc2)cc1` (stereo not drawn): the inhibition was 114% (active).

As to `COc1c(C)c2c(c(O)c1C/C=C(\C)CCC(=O)O)C(=O)OC2`, the inhibition was 139% (active).

As to `C[C@@H]1CN([C@@H](C)CO)C(=O)Cc2cc(NC(=O)C3CCCCC3)ccc2O[C@@H]1CN(C)C(=O)Nc1ccc(C(F)(F)F)cc1`, the inhibition was 37.5%.

For `COc1ccc(NC(=O)N(C)C[C@@H]2Oc3ccc(NC(=O)CCCN(C)C)cc3CC(=O)N([C@H](C)CO)C[C@H]2C)cc1`, the inhibition was -16.5%.

Consider `O=c1cc(CSc2nnnn2-c2ccccc2)[nH]c(=S)[nH]1`, for which the inhibition was 33.9%.

For the compound `C[C@@H]1CCCCO[C@H](CN(C)S(C)(=O)=O)[C@@H](C)CN([C@H](C)CO)C(=O)c2cc(NS(=O)(=O)c3ccc(Cl)cc3)ccc2O1`, the inhibition is 4.39%.

Regarding `C[C@@H]1CN([C@@H](C)CO)C(=O)c2cccc(NC(=O)Nc3ccccc3)c2O[C@H]1CN(C)Cc1ccccc1`, the inhibition was 117% (active).

With `O=C(c1ccccc1)c1cnn(-c2ccc(Cl)cc2)n1`, the inhibition is 18.2%.

Consider `O=C(CSc1nnc(-c2ccccc2)n1-c1ccc(Cl)cc1)Nc1ccc(Cl)cc1`, for which the inhibition is 83.3% (active).

On to `C[C@H]1CN([C@@H](C)CO)C(=O)Cc2cc(NC(=O)Cc3ccccc3)ccc2O[C@@H]1CN(C)Cc1ccc(Cl)c(Cl)c1`, for which the inhibition is 96.8% (active).

In the case of `C[C@@H]1CN([C@@H](C)CO)C(=O)c2cccc(NC(=O)Nc3ccc(F)cc3)c2O[C@@H]1CN(C)Cc1ccc(C(=O)O)cc1`, the inhibition is 0.82%.

Turning to `COc1ccc(N(C(C)C(=O)Nc2cccc(Br)c2)S(C)(=O)=O)cc1` (stereo not drawn), the inhibition was -13.9%.

Turning to `O=C(Nc1ccc(Cl)cc1C(=O)NCc1ccco1)c1ccco1`, the inhibition is 31.2%.

Consider `C[C@@H]1CN([C@H](C)CO)C(=O)Cc2cc(NC(=O)Nc3cccc4ccccc34)ccc2O[C@@H]1CN(C)Cc1ccc(C(=O)O)cc1`, for which the inhibition is 20.5%.

`CCC(=O)O[C@]1(C(=O)CCl)[C@@H](C)CC2C3CCC4=CC(=O)C=C[C@]4(C)[C@@]3(F)[C@@H](O)C[C@@]21C` (stereo partly drawn): the inhibition was 7.72%.

In the case of `Oc1c(Cl)cc(Cl)cc1C1Nc2cc(C(F)(F)F)ccc2-n2cccc21` (stereo not drawn), the inhibition is 114% (active).

With `CCn1c(=O)cc(O)c2ccccc21`, the inhibition is 27.9%.

For `O=C1c2ccccc2S(=O)c2ccccc2S(=O)(=O)N1Cc1ccccc1` (stereo not drawn), the inhibition was 117% (active).

As to `COc1ccc2nc(SCC(=O)Nc3ccc(I)cc3)[nH]c2c1`, the inhibition is 6.89%.

In the case of `C[C@H]1CN([C@@H](C)CO)C(=O)c2cccc(NC(=O)Nc3ccccc3)c2O[C@@H]1CN(C)S(C)(=O)=O`, the inhibition is -0.709%.

`C[C@@H]1CN([C@@H](C)CO)C(=O)c2cc(NC(=O)Nc3cccc4ccccc34)ccc2O[C@@H]1CN(C)C(=O)Nc1cccc2ccccc12`: the inhibition is 76.6%.

With `C[C@H]1CN([C@@H](C)CO)C(=O)c2cccc(NS(=O)(=O)c3ccccc3)c2O[C@@H]1CN(C)C(=O)Nc1ccc(C(F)(F)F)cc1`, the inhibition is -8.64%.

For the compound `C[C@H]1CN([C@@H](C)CO)C(=O)c2cccc(NC(=O)C3CCCCC3)c2O[C@H]1CN(C)C(=O)NC1CCCCC1`, the inhibition was -16%.

In the case of `C[C@H]1CN([C@@H](C)CO)C(=O)Cc2cc(NC(=O)C3CC3)ccc2O[C@H]1CN(C)S(=O)(=O)c1ccc(Cl)cc1`, the inhibition is 125% (active).

In the case of `C[C@@H]1CN([C@@H](C)CO)C(=O)c2cc(NS(=O)(=O)c3cn(C)cn3)ccc2O[C@@H]1CN(C)Cc1ccc(C(=O)Nc2ccccc2N)cc1`, the inhibition was 5.34%.

Regarding `O=C1c2ccccc2C(=O)C1c1cc(=O)[nH]c2c1ccc1ccccc12`, the inhibition was 11.8%.

Turning to `COc1ccc(NC(=O)Nc2cccc3c2O[C@H](CN(C)S(=O)(=O)c2cccs2)[C@H](C)CN([C@@H](C)CO)C3=O)cc1`, the inhibition is 34.9%.

Take `C=CC(=O)c1ccc2ccccc2c1`: the inhibition was 98.4% (active).

Regarding `C[C@H]1CN([C@@H](C)CO)C(=O)Cc2cc(NC(=O)CCCCCC(=O)Nc3ccccc3N)ccc2O[C@@H]1CN(C)Cc1ccncc1`, the inhibition was 19.5%.

Turning to `CCn1c(=O)c2c(n3c(SCC(N)=O)nnc13)-c1ccccc1CC21CCCCC1`, the inhibition is 98.7% (active).

For `C[C@@H]1CN([C@H](C)CO)C(=O)Cc2cc(NC(=O)Nc3ccc(F)cc3)ccc2O[C@@H]1CN(C)C(=O)Nc1ccc2c(c1)OCO2`, the inhibition is 10.5%.

Turning to `Cc1noc(C)c1NC(=O)Nc1ccc2c(c1)C(=O)N([C@@H](C)CO)C[C@H](C)[C@@H](CN(C)C(=O)Nc1ccccc1)O2`, the inhibition was -19%.

For `COc1ccc(N(Cc2cc3ccccc3[nH]c2=O)C(=O)c2cccc(OC)c2)cc1`, the inhibition was -11%.

Consider `Cc1cc(=O)oc2cc(OCc3cccc(F)c3)ccc12`, for which the inhibition was 25.5%.

Consider `C[C@H]1CN([C@@H](C)CO)C(=O)c2cc(NC(=O)Cc3cn(C)c4ccccc34)ccc2O[C@H]1CN(C)Cc1ccc(Cl)c(Cl)c1`, for which the inhibition was 84% (active).

As for `C[C@H](CO)N1C[C@H](C)[C@@H](CN(C)Cc2ccc3c(c2)OCO3)Oc2ccc(NC(=O)Nc3ccc(F)cc3)cc2C1=O`, the inhibition was -1.77%.

Regarding `Cc1noc(C)c1NC(=O)Nc1ccc2c(c1)C(=O)N([C@@H](C)CO)C[C@H](C)[C@H](CN(C)S(=O)(=O)c1ccc(Cl)cc1)O2`, the inhibition is -6.69%.

`Cn1nc(CC(=O)Nc2ccc3c(c2)oc2ccccc23)c2ccccc2c1=O`: the inhibition was 37.5%.

With `N#Cc1c(SCC(=O)Nc2ccc(F)cc2Cl)nc2c(c1C(F)(F)F)CCCCC2`, the inhibition was 24.5%.

Consider `COc1ccc(NC(=O)Nc2ccc3c(c2)CC(=O)N([C@H](C)CO)C[C@H](C)[C@H](CN(C)S(=O)(=O)c2ccccc2)O3)cc1`, for which the inhibition is 57.6%.

With `C[C@H]1CN([C@@H](C)CO)C(=O)c2cc(NC(=O)Cn3cnnn3)ccc2O[C@H]1CN(C)Cc1ccc(C(=O)O)cc1`, the inhibition was 30.7%.

Regarding `O=S(=O)(c1ccc(Cl)cc1)c1nc(-c2ccccc2F)oc1NCCN1CCOCC1`, the inhibition was 16.2%.

For the compound `C[C@@H]1CN([C@@H](C)CO)C(=O)c2cc(NS(=O)(=O)c3ccc(Cl)cc3)ccc2O[C@H]1CN(C)C(=O)Nc1ccc(C(F)(F)F)cc1`, the inhibition was 7.09%.

In the case of `C[C@H]1CN([C@@H](C)CO)C(=O)Cc2cc(NC(=O)Nc3ccc(F)cc3)ccc2O[C@H]1CN(C)S(=O)(=O)c1ccc(F)cc1`, the inhibition is 126% (active).

On to `COc1ccc(CN(C)C[C@@H]2Oc3ccc(NC(=O)Nc4ccc5c(c4)OCO5)cc3CC(=O)N([C@H](C)CO)C[C@H]2C)cc1`, for which the inhibition is 8.79%.

For the compound `O=C(O)CCSc1nnc2c(n1)[nH]c1ccccc12`, the inhibition was 16.8%.

On to `C[C@@H]1CN([C@H](C)CO)C(=O)Cc2cc(NS(C)(=O)=O)ccc2O[C@H]1CN(C)S(=O)(=O)c1ccccc1`, for which the inhibition is -9.84%.

As for `COc1ccc(C(=O)CSc2nc3ccc(OC)cc3[nH]2)cc1`, the inhibition is 3.9%.

Turning to `c1ccc(-n2c(SCc3nc4ccccc4s3)nnc2-c2ccncc2)cc1`, the inhibition is 37.8%.

Consider `COC(=O)C1=C[C@H](O[C@@H]2O[C@H](CO)[C@@H](O)[C@H](O)[C@H]2O)C[C@H]2[C@]3(C)C[C@@H](c4ccoc4)OC(=O)[C@H]3CC[C@@]12C`, for which the inhibition was 22.8%.

As to `C[C@H](CO)N1C[C@H](C)[C@H](CN(C)Cc2ccc3c(c2)OCO3)Oc2c(NS(=O)(=O)c3ccccc3)cccc2C1=O`, the inhibition is -8.2%.
